In PubChem BioAssay (Tox21):
Inconclusive results are not listed. The source made the active and inactive calls. Unless noted, the call rests on the fitted dose curve; in most records, active means well fitted curve in the direction sought with a large enough effect in the repeat runs; inconclusive means weak or mixed curves; inactive means no such curve, though single readings can be large; an effect the other way counts as inactive or inconclusive.

Key:
[1] = qHTS assay to identify small molecule antagonists of the progesterone receptor (PR) signaling pathway - cell viability counter screen (AID 1346798); further: nearly all actives have a fitted effect of over 50% in size; further: potency means the concentration at half of the fitted maximal effect
Summary of the method: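 ATP content as viability readout: CellTiter-Glo luminescence, 30 min room temperature, in PR-UAS-bla HEK293T cells after 16 hr compound/R5020 treatment at 37C and 5% CO2.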

[2] = qHTS assay to identify small molecule agonists of the progesterone receptor (PR) signaling pathway - cell viability counter screen (AID 1346799; calls by dose curve; further: nearly all actives have a fitted effect of over 45% in size)
Summary of the method: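 Cytotoxicity in PR-bla HEK293T cells: 16 h compound, 37C; CellTiter-Glo added post-FRET read; luminescence after 30 min RT.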

[3] = qHTS assay to identify small molecule antagonists of the TGF-beta/Smad signaling pathway - cell viability counter screen (AID 1346824); further: nearly all actives have a fitted effect of over 50% in size
Summary of the method: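 Cytotoxicity counter-screen run in the same wells as the beta-lactamase Smad reporter read: CellTiter-Glo luminescence after 30 min at room temperature. HEK 293T SBE-bla cells had 5 hr compound exposure at 37 C with TGF-beta1 (0.25 ng/mL stock).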

[4] = qHTS assay to identify small molecule agonists of the TGF-beta/Smad signaling pathway (AID 1346859; active means well fitted activation curve with a large enough effect in the signal ratio in the repeat runs, not every such curve was filed as active; the % refers to the signal ratio; further: series mostly up to about 77 µM)
Summary of the method: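 Stable Smad binding element-beta-lactamase HEK 293T cells; 5 hr compound exposure at 37 C under 5% CO2; 2 hr room-temperature substrate step; fluorescence excited at 405 nm, collected at 460 nm and 530 nm.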

[5] = biological target: Thyrotropin-releasing hormone receptor (Homo sapiens) (UniProt P34981); experiment: qHTS assay to identify small molecule agonists of the thyrotropin-releasing hormone receptor (TRHR) signaling pathway (AID 1346891; calls by dose curve; further: series mostly up to about 58 µM)
Summary of the method: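 In 1536-format, 1500 TRHR-Hek293 cells per well grew 18 h, took up calcium dye for 2 h at 37 °C, received compound, and were read kinetically; 15-point titrations, triplicates.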

[6] = Human pregnane X receptor (PXR) small molecule agonists, qHTS cell viability counter screen (AID 1346977); further: nearly all actives have a fitted effect of over 50% in size; further: potency means the concentration at half of the fitted maximal effect
Summary of the method: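 Readout is CellTiter-Fluor fluorescence from PXR-Luc HepG2 cells. Plated cells rested 5hr, then were treated with compounds for 24hr at 37C and 5% CO2, with reagent present during the last hour.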

[7] = Caspase-3/7 induction in HepG2 cells by small molecules, qHTS assay (AID 1346978); further: nearly all actives have a fitted effect of over 15% in size
Summary of the method: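 Caspase-3/7 induction was measured by Caspase-Glo 3/7 luminescence (30 min, room temperature) after a 17 hr compound exposure of wild-type HepG2 cells seeded at 2,000 per well and pre-incubated 5 hr.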

[8] = Caspase-3/7 induction in CHO-K1 cells by small molecules, qHTS cell viability counter screen (AID 1346979); further: nearly all actives have a fitted effect of over 35% in size; further: potency means the concentration at half of the fitted maximal effect
Summary of the method: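 To flag cytotoxic compounds, treated CHO-K1 wild-type cells were given CellTiter-Fluor at 16hr and read fluorescently after 1hr at 37C; the caspase-3/7 luminescence was measured in these same wells.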

[9] = qHTS assay to identify small molecule agonists of the TGF-beta/Smad signaling pathway - cell viability counter screen (AID 1346829); further: top concentration of the series differs between compounds; nearly all actives have a fitted effect of over 45% in size
Summary of the method: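 Here the cytotoxicity of library compounds is measured in SBE-bla HEK 293T cells treated for 5 hr, using CellTiter-Glo added to wells already read for the beta-lactamase reporter.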

[10] = biological target: Thyrotropin-releasing hormone receptor (Homo sapiens) (UniProt P34981); experiment: qHTS assay to identify small molecule antagonists of the thyrotropin-releasing hormone receptor (TRHR) signaling pathway (AID 1346877; active means well fitted inhibition curve with a large enough effect in the repeat runs, not every such curve was filed as active; further: series mostly up to about 51 µM)
Summary of the method: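 TRHR-expressing HEK293 cells were seeded, cultured 18 h at 37 °C, then loaded with calcium dye for 2 h. Compounds were pre-incubated 5 min at room temperature before 1 nM TRH (final) was added, and kinetic fluorescence was recorded for 3 min.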

Measured: Potency

Chain of Thyrotropin-releasing hormone receptor (Homo sapiens) (P34981 whole entry, looked up): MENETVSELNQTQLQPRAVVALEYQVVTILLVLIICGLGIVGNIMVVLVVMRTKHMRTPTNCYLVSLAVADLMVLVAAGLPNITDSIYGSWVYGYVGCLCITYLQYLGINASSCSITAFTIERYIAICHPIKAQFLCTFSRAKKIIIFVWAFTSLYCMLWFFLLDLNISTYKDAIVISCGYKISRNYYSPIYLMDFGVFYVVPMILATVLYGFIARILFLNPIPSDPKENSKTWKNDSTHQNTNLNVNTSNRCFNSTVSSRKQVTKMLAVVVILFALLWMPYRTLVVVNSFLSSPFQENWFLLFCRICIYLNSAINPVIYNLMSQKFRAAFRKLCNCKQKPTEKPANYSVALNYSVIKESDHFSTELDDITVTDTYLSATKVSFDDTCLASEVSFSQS

CC(C)c1ccc2c(C(C)C)cc(C(C)C)c(S(=O)(=O)O)c2c1
not listed: [9] | [10]
inactive: all other assays above

NC1CCN(c2nc3c(cc2F)c(=O)c(C(=O)O)cn3-c2ccc(F)cc2F)C1 (stereo not given)
not listed: [2] | [8]
inactive: all other assays above

Nc1ccc(C(=O)N2CC3CC(CN(Cc4ccccc4)C3)C2)cc1
not listed: [2]
inactive: all other assays above

CC1CCc2cc(F)cc3c(=O)c(C(=O)O)cn1c23 (stereo not given)
inactive: [1] | [2] | [3] | [7] | [8]

CC(C)=CCCC(C)CC=O (stereo not given)
not listed: [5] | [9] | [10]
inactive: all other assays above

COCCO
not listed: [5] | [6] | [9]
inactive: all other assays above

O=C(NS(=O)(=O)/C=C/c1cccs1)c1ccc(F)cc1Br
not listed: [9] | [10]
inactive: all other assays above

CC(=O)c1ccc2c(c1)[C@H](NC(=O)c1ccc(F)cc1)[C@@H](O)C(C)(C)O2
not listed: [2] | [8]
inactive: all other assays above

CC(=O)/C=C/C1C(C)=CCCC1(C)C (stereo not given)
not listed: [9] | [10]
inactive: all other assays above

CN(C)CC[C@@H](c1ccc(Br)cc1)c1ccccn1
inactive: [2] | [3] | [4] | [7] | [8]
active: [1] 2.66 µM

O=C(NN1CCCC1)NS(=O)(=O)c1ccc(Cl)cc1
not listed: [9]
inactive: all other assays above

CC(CN)CCCN (stereo not given)
inactive: [1] | [2] | [3] | [4] | [6] | [7]

COc1ccccc1OC(=O)Oc1ccccc1OC
not listed: [6] | [9]
inactive: all other assays above

COC(=O)C(C)=O
not listed: [5] | [9]
inactive: all other assays above

CC(C)(C)c1ccc(OCC2CO2)cc1 (stereo not given)
active: [8] 55.6 µM
not listed: [6] | [9]
inactive: all other assays above

C=CC(=O)OCCOC(=O)CCC(=O)O
not listed: [9]
inactive: all other assays above

CCCCCC(CO)CCC (stereo not given)
not listed: [6] | [9]
inactive: all other assays above

Cc1cc(C)c(S(=O)(=O)O)cc1N=Nc1cc(S(=O)(=O)O)c2ccccc2c1O
active: [6] 24.3 µM | [8] 30.6 µM
not listed: [9] | [10]
inactive: all other assays above

C=CC(=O)OCC(C)OCC(C)OCC(C)OC(=O)C=C (stereo not given)
active: [8] 24.3 µM
not listed: [5] | [9]
inactive: all other assays above

CCCCC(CC)(CO)CO
not listed: [2] | [10]
inactive: all other assays above

NC(=S)N/N=C/c1cccnc1
not listed: [2] | [6]
inactive: all other assays above

CC(C)(C)c1cc(CO)cc(C(C)(C)C)c1O
inactive: [1] | [3] | [9] | [4] | [10] | [7]

Nc1nc(N)c2nc(CNc3ccc(C(=O)N[C@@H](CCC(=O)O)C(=O)O)cc3)cnc2n1
not listed: [3] | [4] | [9]
inactive: all other assays above

Cc1ccc(C(C)c2ccc(C)c(C)c2)cc1C
not listed: [9] | [10]
inactive: all other assays above

Oc1ccc(O)c2c(O)cccc12
not listed: [9] | [10]
inactive: all other assays above

Cc1cccc(Oc2ccccc2)c1
active: [1] 21.1 µM
not listed: [2]
inactive: all other assays above
